Results as given in PubChem BioAssay AID652048 (National Center for Advancing Translational Sciences (NCATS), 2013).
The campaign covered roughly 410,000 compounds. About 2,400 (0.59%) were called active. Only a selection was taken, and actives are over-represented in it overall. A number with no mark means an inactive call. Rule as the data show it: active = max activation above about 30%; inactive = the rest.

target: D(3) dopamine receptor (Homo sapiens) (UniProt P35462); assay: qHTS of D3 Dopamine Receptor Agonist: qHTS; settings: D3R DiscoveRx beta-arrestin cells, luminescence, 90 min; hits give high values; also: 0% is about no effect
Description: D3 DARs represent a very important target for the treatment of several neuropsychiatric disorders. Indeed, one of the most promising therapeutic applications for the D3 DAR is in the area of addiction and related disorders. […] These findings have been observed with a number of addictive substances including cocaine, amphetamine, nicotine, and alcohol. […] Antagonism of the D3 DAR may also be therapeutic in the treatment of schizophrenia or psychosis. […] Since the D3 DAR is expressed in areas of the CNS associated with the control of mood and emotion, it has been hypothesized that selective antagonism of the D3 DAR may be effective in treating psychosis without inducing the motor side effects typically seen with D2 DAR antagonists.
This part of the project aims to discover novel agonist.
NIH Chemical Genomics Center [NCGC]
NIH Molecular Libraries Probe Centers Network [MLPCN]
Assay Submitter (PI): David Sibley, NINDS
Freshly passaged cells are plated in 1536 well white, solid bottom plates at a density of 1500 cells/well in 3microl of complete media. After an overnight incubation at 37 degrees C in 5% CO2, cells are loaded with 23nl of test compound from the compound library (as well as dopamine controls) using a 1536 pintool and incubated at 37 degrees C for 90 minutes. Two microliters of DiscoveRx reagent is then added to all cells, and they are incubated for an additional 30 - 60 minutes at room temperature. Following incubation, luminescence is measured on a ViewLux CCD-based luminometer reader using a 20 sec exposure time.

D(3) dopamine receptor (Homo sapiens), sequence (P35462 whole entry, looked up): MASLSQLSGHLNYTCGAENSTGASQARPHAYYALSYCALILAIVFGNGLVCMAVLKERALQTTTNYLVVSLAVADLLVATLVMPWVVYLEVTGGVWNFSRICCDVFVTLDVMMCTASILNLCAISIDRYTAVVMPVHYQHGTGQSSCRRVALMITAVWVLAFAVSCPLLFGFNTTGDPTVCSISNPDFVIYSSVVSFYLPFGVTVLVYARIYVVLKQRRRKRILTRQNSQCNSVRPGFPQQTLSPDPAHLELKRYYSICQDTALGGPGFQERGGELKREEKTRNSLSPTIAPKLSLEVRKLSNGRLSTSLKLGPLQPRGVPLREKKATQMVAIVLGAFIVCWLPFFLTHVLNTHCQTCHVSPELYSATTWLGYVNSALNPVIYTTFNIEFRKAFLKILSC

| SMILES | max activation |
| --- | --- |
| COc1ccc(N2CCN(C(=O)CSCc3nc(-c4ccccc4Cl)oc3C)CC2)cc1 | 13.9% |
| CCOC(=O)CSC1=C(C#N)C(c2sccc2C)CC(=O)N1 (centres undefined) | 31.9% (active) |
| Cc1cc(OCC(=O)NCC(O)c2ccccc2)c2c(C)c(C)c(=O)oc2c1 (centres undefined) | 2.59% |
| C[C@H](NC(=O)c1nc[nH]c1C(=O)N[C@@H](C)C(=O)OC(C)(C)C)C(=O)OC(C)(C)C | -3.39% |
| CO[C@H]1C=CO[C@@]2(C)Oc3c(C)c(O)c4c(O)c(c(/C=N/N5CCN(C)CC5)c(O)c4c3C2=O)NC(=O)/C(C)=C\C=C[C@H](C)[C@H](O)[C@@H](C)[C@@H](O)[C@@H](C)[C@H](OC(C)=O)[C@@H]1C | -16.3% |
| Cc1ccc(CNC(=O)c2ccccc2CCc2ccccc2)cc1 | 31.4% (active) |
| CCOc1cc(/C=C(\C#N)C(=O)Nc2ccccc2C)ccc1OCc1cc(=O)n2nc(CC)sc2n1 | -12.7% |
| C[C@H](NC(=O)c1nc[nH]c1C(=O)NCC(=O)OC(C)(C)C)C(=O)OCc1ccccc1 | 48.3% (active) |
| COc1cc(CNCCSc2nnnn2C)ccc1OCc1ccc(Cl)cc1Cl | -19% |
| Cc1cc(NS(=O)(=O)c2ccc(NC(=O)c3ccccc3C)cc2)nc(C)n1 | 0.492% |
| O=C(Cn1cnc2c(oc3ccccc32)c1=O)Nc1ccc(OC(F)(F)F)cc1 | 2.62% |
| COc1ccc(-c2cn3c(n2)sc2cc(C(=O)Nc4ccccc4F)ccc23)cc1 | 35.4% (active) |
| CC(C)(C)OC(=O)N1CCC(c2c(C(=O)NCc3ccccn3)cnn2-c2ccc(F)cc2)CC1 | -0.963% |
| COc1ccc(OC)c(CCNC(=O)c2nn(C)c3c2CS(=O)(=O)c2ccccc2-3)c1 | 2.65% |
| Cc1ccccc1Nc1nn2c(=O)c3ccc(C(=O)NCCc4ccc(Cl)cc4)cc3nc2s1 | 4.22% |
| C/C=C/C1=C(C(=O)O)N2C(=O)[C@@H](NC(=O)[C@H](N)c3ccc(O)cc3)[C@H]2SC1 | -0.123% |
| CC(C)=CCc1ccc(O)c(=O)cc1C(C)C | -8.37% |
| Cc1cc(C)cc(NC(=O)N(C)Cc2ccccc2)c1 | -3.6% |
| Cc1cc(C)cc(Nc2ncnc3onc(-c4ccc(F)cc4)c23)c1 | 9.02% |
| COc1cc(OC)cc(C(=O)NCC(=O)OCc2csc(-c3ccccc3)n2)c1 | -7.01% |
| COc1ccc(CCNC(=O)CCCn2c(=O)c3ccccc3n(Cc3ccc(C)cc3)c2=O)cc1OC | -1.49% |
| O=C1C(c2[nH]c3ccccc3c2O)=Nc2ccccc21 | -8.96% |

| SMILES | max activation |
| --- | --- |
| C/C(CC(=O)NCc1ccc(Cl)cc1)=N\NC(=O)COc1ccc(C)cc1Br | -14.3% |
| COc1ccc(C)cc1Nc1nc2ccccc2c2nnc(C)n12 | 8.25% |
| CCCCn1c(SCC(=O)NCC2CCCO2)nc2ccc(N3CCOCC3)cc2c1=O (centres undefined) | 33% (active) |
| CCSc1nnc2c(n1)OC(c1ccc(OCC(=O)O)cc1)Nc1ccccc1-2 (centres undefined) | 6.71% |
| CCOc1ccc(Nc2nc(Cc3nnc(SCC(=O)c4ccc(C)cc4)o3)cs2)cc1 | 22.4% |
| CCc1ccccc1NC(=O)CSc1nc(C)c(C(=O)Nc2ccccc2)c(-c2ccc(Cl)cc2)c1C#N | 3.31% |
| CC(C)C1C2=C(CC(C)(C)CC2=O)ON1c1ccccc1 (centres undefined) | -2.83% |
| O=C(CSc1nc2c(c(=O)[nH]1)CN(Cc1ccc(F)cc1)CC2)Nc1ccccc1Cl | 6.55% |
| CCN=C1S/C(=C\c2cc(Br)ccc2OCC(=O)OCC)C(=O)N1CC | 5.26% |
| O=C1CCC(=O)N(O)CCCCCNC(=O)CCC(=O)N(O)CCCCCNC(=O)CCC(=O)N(O)CCCCCN1 | 65.3% (active) |
| Cn1c(CCN2CCN(c3ccccn3)CC2)nc2cc(NS(=O)(=O)c3ccc(F)cc3)ccc21 | 2.61% |
| CC(C)CCNC(=O)c1[nH]c(C(F)(F)F)nc1-c1ccccc1 | 83.5% (active) |
| COc1ccc([C@H]2CC(=O)C=C(c3ccc(CO)cc3)C2)cc1 | 10.9% |
| CCOC(=O)CSc1nnc(CNC(=O)c2cccs2)n1-c1cc(OC)ccc1OC | 6.63% |
| Cc1cccc(C(=O)OCC(=O)Nc2sccc2C(N)=O)c1C | 3.92% |
| COc1ccccc1-n1c(-c2ccc(C)cc2)cn2c3c(=O)n(C)c(=O)n(C)c3nc12 | -0.938% |
| CC(C)(C)C(=O)OCc1nc(-c2ccc(O)c(O)c2)cs1 | 117% (active) |
| COc1ccc(CCNC(=O)c2cc(=O)c3c(C)cc(C)cc3o2)cc1OC | 21.9% |
| CCCCSc1ncnc2c1sc1nc(N3CCOCC3)c3c(c12)CCCC3 | -9.06% |
| CN(C)CCCSc1ccccc1NC(=O)/C=C/c1ccccc1 | -15.8% |
| COc1cccc2cc(-c3nc(Cl)c4c5c(sc4n3)CC(C)CC5)c(=O)oc12 (centres undefined) | 8.91% |
| COc1ccc(C(=O)O/N=C(\N)Cc2ccc(Cl)cc2Cl)cc1OC | 36.2% (active) |
